# High-throughput results from PubChem BioAssay.
# Only a selection was taken, and hits are over-represented in it overall.
# PINK1 expr mod = A Quantitative High throughput Screen to Identify Chemical Modulators of PINK1 Expression; PINK1 immunofluorescence, high-content cytometry, 24 h; 410,000 tested, 0.2% active; Potency, µM (highest dose often 76.6 µM), for the others: top-dose activation (PINK1 increase), most hits filed as activators; AID 624263, 2012; active = well fitted activation curve with a large enough effect; inconclusive = small, poorly fitted or top-dose-only effect; cell line not stated here; also: % of control where 0% means no effect; nearly all actives have a fitted effect of over 65% in size
#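 Stable cell line, 250 cells/well, 12 h attachment; compounds pinned at 5 concentrations, 24 h; CCCP control. Fixed with nuclear dye, primary antibodies 12 h at 10 degrees C, secondary plus cell stain; laser-scanning cytometer read.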
# HTT ATP protect = qHTS Multiplex Assay to Identify Dual Action Probes in a Cell Model of Huntington: Cytoprotection (ATP); PC12 HTT-Q103 induced, cytoprotection, ATP luminescence, 40 h; Potency, µM (top dose mostly 56.4 µM), for the others: cytoprotection (ATP increase), actives largely listed as activators; 230,000 tested, 0.14% active; AID 1471, 2008; also: % of control where 0% means no effect; nearly all actives have a fitted effect of over 45% in size
#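 Huntington model: PC12 line, ecdysone-inducible HTTQ103 exon1–GFP, tebufenozide 100 nM. Test articles in a dose series. Endpoint luminescence from cellular ATP.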
# HttQ103 aggreg = qHTS Multiplex Assay to Identify Dual Action Probes in a Cell Model of Huntington: Aggregate Formation (GFP); 220,000 tested, 1.1% active; AID 1688, 2009; Potency, µM (titrated, usually from 46.1 µM), for inactives: top-dose activity change, negative = inhibition, hits mostly inhibitors; PC12 HttQ103-GFP aggregates, Acumen cytometry, 40 h; also: % is scaled to controls: 0 for no effect and ±100 for the full control effect; nearly all actives have a fitted effect of over 60% in size
#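 PC12/HTTQ103-GFP, ecdysone-inducible; teb 100 nM; cpd qHTS titration; GFP aggregates read on laser cytometer, Ex 488/Em 500-530 nm.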
# Epigenetic derep = Quantitative High-Throughput Screen for Regulators of Epigenetic Control. 280,000 tested, 0.2% active. AID 1865, 2009. Potency, µM (doses to about 53.9 µM), inactives show at the highest dose GFP activation, hits mostly activators. murine LDR cells, GFP reporter derepression, 30 h; also: % of control where 0% means no effect; nearly all actives have a fitted effect of over 60% in size
#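 In this reporter-derepression format, murine cells bearing a silenced integrated CMV-GFP locus incubate with test compound (30 h, 37 C), then are washed and imaged; fluorescent objects of 20–120 um count as induced cells.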
# * hit, by the source's call; ? = inconclusive; · = no result shown; ! = a repeat was not active; [ ] = dose if it differs, or a comment. Unless noted, calls follow the shape of the dose curve; as a rule, active = well fitted curve in the direction sought with a large enough effect; inconclusive = small, poorly fitted or top-dose-only effect, or another doubt; inactive = no such curve, though single readings can be large; an effect the other way counts as inactive or inconclusive. Potency is read from the fitted curve at half-maximal effect.
SMILES,PINK1 expr mod,HTT ATP protect,HttQ103 aggreg,Epigenetic derep
Cn1c(=O)c(C#N)c(-c2ccc(F)cc2)c2cc(C(=O)c3cc(Cl)cc(Cl)c3O)cnc21,25.1µM*,0.0%[10 µM],16.0%[9.22 µM],1.1%
C/C(=N\O)c1ccc(Cl)cc1Cl,5.1%,11.9%[10 µM],-5.1%[9.22 µM],1.1%
NS(=O)(=O)c1cccc(NC(=O)c2cc(=O)c3ccccc3o2)c1,6.1%,·,·,·
C/C(=N\NC(=O)c1ccc(O)cc1)c1ccc2c(c1)Nc1ccccc1S2,-2.6%,15.4%[10 µM],-28.3%,0.0%
Cc1nn(-c2ccccc2)c(N)c1Sc1cccc([N+](=O)[O-])c1,2.4%,18.3%[10 µM],-15.7%,1.5%
O=C(c1cc(COc2ccc(F)cc2Cl)on1)N1CCC(OCc2cccnc2)CC1,1.9%,-55.6%,11.2µM*,-4.1%
CC(CN(C)C)CN1c2ccccc2CCc2ccccc21 (centres undefined),1.3%,1µM*!,0.3%[9.22 µM],-0.2%
CC(=O)Oc1ccc2nonc2c1OC(C)=O,-0.5%,·,·,·
O=C(Nc1ccccc1C(=O)NCCc1ccccc1)c1ccco1,-3.4%,-36.0%,5.5%,2.0%
Cc1ccc(S(=O)(=O)CC(=O)Nc2nc(C(C)(C)C)cs2)cc1,3.6%,·,·,·
Cc1ccc2[nH]c(C)c(/C=C/c3cc[n+](C)cc3)c2c1,14.1µM*,·,·,·
Cc1cccc(NC(=O)CSc2nnc(-c3ccccc3C)o2)c1,-0.5%[38.3 µM],·,0.0028µM*,2.3%
COc1ccc(C(=O)/C=C/Nc2ccc([N+](=O)[O-])cc2C)cc1OC,28.2µM*,-0.2%[10 µM],-7.9%,?
Cc1nc2c(Br)cc(Br)cc2cc1O,0.0%,-1.9%,11.2µM*,6.3%
CCOc1ccccc1Nc1nc(N2CCCC2)nc(N2CCOCC2)n1,1.2%,·,·,·
CC(C)CC[n+]1ccccc1/C=C/c1ccc(N(C)C)cc1,31.6µM*,·,·,·
CCCCN1C=CC(=C2N=c3cccc([N+](=O)[O-])c3=N2)C=C1,2.7%,23.9%[10 µM],0.891µM*,-1.5%
N#Cc1cc(Cl)c(N2CCOCC2)cc1C#N,-2.2%,-6.1%,14.2%,-2.1%
Cc1cccc(C)c1Nc1c(-c2ccccn2)nc2c(C)cccn12,2.8%,·,·,1.0%
CCCCCCCn1c2c(c(=N)c3ccccc31)CCC2,20µM*,-54.8%[10 µM],?,0.0%
CCOc1ccccc1C(=O)NC(C(=O)NCCc1ccccn1)C(C)C (centres undefined),-2.3%,·,·,·
CN(CCCS(=O)(=O)[O-])c1ccc(/C=C/c2ccc3ccccc3[n+]2C)cc1,2.4%,·,·,·
Cc1cccc(NC(=S)N(C)C2CCCCC2)c1,1.9%,-13.2%,4.7%,2.4%
N[C@@H](Cc1cc(CP(=O)(O)O)cc(-c2ccccc2Cl)c1)C(=O)O,·,31.6µM*,·,8.2%
COCc1ccc([C@@H]2C[C@H]3CN(Cc4ccccc4C)C(=O)[C@]34CCCN24)o1,0.4%,-147.4%,4.47µM*,2.9%
SMILES,PINK1 expr mod,HTT ATP protect,HttQ103 aggreg,Epigenetic derep
CCOC(=O)Cn1cnc2c(cnn2-c2ccc(Cl)cc2)c1=O,-1.1%,-68.0%,15.8µM*,-2.6%
Cc1cc(/C=N/n2cnnc2)c(C)n1-c1ccc(Cl)cc1,-1.6%,12.1%[0.074 µM],14.5%,0.0%
Cc1ccc2ncnc(NCc3ccco3)c2c1,2.7%,·,·,·
O=S(=O)(c1ccc2c(c1)C(=NO)c1cc(S(=O)(=O)N3CCCCC3)ccc1-2)N1CCCCC1,10.6%,-135.5%[10 µM],?,7.3%
Cc1cc(-c2c(C)[nH]n(-c3ccc(Cl)cc3)c2=O)n[nH]1,0.8%,-82.0%,11.2µM*,-1.8%
Cc1ccc(-c2csc3nc4ccc(C(=O)NCCO)cc4c(=O)n23)cc1,5.5%,-0.9%[10 µM],-5.4%[9.22 µM],-1.6%
O=C(c1cnn(-c2ccccc2)c1)c1ccccc1O,1.7%,2.0%[10 µM],11.2µM*,0.0%
Cc1cccc(C)c1NC(=O)CNC(=O)c1c(-c2ccccc2)noc1C,2.5%,·,·,·
O=C(NNC(=O)c1cccs1)c1cccnc1,0.1%,·,·,·
CCCn1nc(NC(=O)CC)c2cc3cccc(C)c3nc21,-2.3%,·,·,·
O=C(OCCN1CCCCC1)c1cc2ccccc2o1,-3.1%,-6.1%[10 µM],9.6%,-0.2%
O=c1c2ccccc2nc(SCc2cn3ccsc3n2)n1-c1ccc(F)cc1,1.3%,-0.4%[10 µM],5.1%,-0.1%
Brc1cc(Br)c2nc(-c3cccs3)ccc2c1,1.1%,-7.7%,9.1%,-1.0%
Cc1ccn2c(NCc3ccccc3)c(-c3cccs3)nc2c1,-0.7%,·,·,1.1%
CCc1ccccc1NC(=S)N(Cc1ccco1)C(C)c1cccs1 (centres undefined),0.9%,-29.8%,3.98µM*,1.1%
COc1ccc(NC(=O)c2ccc3c(c2)NC(=O)CS3)cc1S(=O)(=O)Nc1ccc(Br)cc1,6.5%,-132.5%,17.8µM*,2.2%
CC(C)C[C@@H]1O[C@H](CCc2ccccc2)Cc2[nH][nH]c(=O)c21,8.0%,·,·,·
CC1=C(C(=O)N(C)C)C(c2cccc(Cl)c2)NC(=O)N1 (centres undefined),-0.6%,-3.7%[10 µM],3.98µM*,-1.0%
Cc1occc1C(=O)N/N=C/C1=C(N2CCOCC2)C(=C\c2ccc(Cl)cc2Cl)/CC1,31.6µM*,·,-2.4%,?
CC(C)(C)n1ncc(Oc2ccccc2[N+](=O)[O-])c(Cl)c1=O,15.9%,·,12.6µM*,-1.0%
CCCCn1c(NCc2cc(C)ccc2O)nc2ccccc21,15.8µM*,·,·,·
Cc1cc(C(=O)CSc2ccc(F)cc2)cc(C)c1O,3.4%,·,·,·
Cc1nc2ccccn2c1-c1csc(NCc2ccco2)n1,2.6%,15.8%,5.62µM*,0.0%
Cc1cccc(-n2ncc3c(NCc4ccco4)ncnc32)c1,12.6%,-23.1%[10 µM],?,3.5%
Cc1ccc(N/N=C(\C#N)C(=O)c2ccsc2)cc1,?,-3.1%[10 µM],-7.5%[9.22 µM],1.6%
SMILES,PINK1 expr mod,HTT ATP protect,HttQ103 aggreg,Epigenetic derep
CCc1nnc(NC(=O)c2cccnc2SC)s1,-0.8%,4.7%,8.8%,-1.4%
CC(C)COC(=O)NCCOC(=O)Nc1cccc(Cl)c1,-1.4%,-13.2%[10 µM],10µM*,0.0%
COc1ccc(S(=O)(=O)N2CCCCC2)cc1NC(=O)[C@@H]1CCCN1C(=O)c1cccs1,0.5%,·,·,·
COc1cccc(-c2nnc(NC(=O)c3ccc(S(=O)(=O)N4CCOCC4)cc3)o2)c1,-1.4%,-56.4%,10µM*,0.0%
CN(C)c1ccc(/C=C/c2cccc[n+]2[O-])cc1,-0.7%,-0.1%[10 µM],10.2%[9.22 µM],-4.1%
COc1ccc(CNC(=O)CSc2ncc3c(n2)-c2ccc(Cl)cc2N(Cc2ccccc2)S3(=O)=O)cc1,3.5%,·,·,15.8µM*
